Activity calls are given as the source filed them. The calls were made as follows: active = hit-call score of the fitted dose curve at least 0.9, where 1 is the maximum; inactive = score below 0.9.
Read-out: not listed separately
Experiment: BSK_3C_SRB: Viability Assessment in the BioMAP Diversity Plus: 3C Assay (AID 2283023);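 also: fitted both ways against DMSO so a hit may be signal rise or drop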
Details: primary human endothelial cells (HUVEC)
How it was run: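 HUVEC, 24 h post-dose; 10% TCA fix, 0.1% SRB stain, A560 nm. Bidirectional curve fit vs DMSO negative control.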
With `C=C(C)C(=O)OCCOCCOCCOC(=O)C(=C)C` the outcome was “inactive”.
With `C[C@@H]1CCN(C(=O)[C@H](CCCN=C(N)N)NS(=O)(=O)c2cccc3c2NC[C@H](C)C3)[C@@H](C(=O)O)C1` the outcome was “inactive”.
In the case of `C=C(C)C(=O)OCCOCCOCCOCCOC(=O)C(=C)C`, the outcome is reported as “inactive”.
For `CCN(CC)C(=O)N(CC)CC`, the outcome was “inactive”.
In the case of `CC(CN=Cc1ccccc1O)N=Cc1ccccc1O` (stereo not drawn), the outcome is reported as “inactive”.
For `C=C(C)C(=O)OCC(CC)(COC(=O)C(=C)C)COC(=O)C(=C)C`, the outcome was “inactive”.

Read-out: Matrix Metallopeptidase 1 (MMP1), MMP1 (gene 4312)
Experiment: BSK_BE3C_MMP1: BioMAP Diversity Plus: BE3C Assay for Matrix Metallopeptidase 1 (MMP1) Biomarker Activity (AID 2283024)
Details: primary human bronchial epithelial cells; actives raise or lower the signal
How it was run: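 MMP1 signal, measured by ELISA after a 24 h chemical exposure of human primary bronchial epithelial cells, is analysed with bidirectional fitting using DMSO as negative control.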
With `C=C(C)C(=O)OCCOCCOCCOC(=O)C(=C)C` the outcome was “inactive”.
For `C[C@@H]1CCN(C(=O)[C@H](CCCN=C(N)N)NS(=O)(=O)c2cccc3c2NC[C@H](C)C3)[C@@H](C(=O)O)C1`, the AC50 was 0.0398 µM (active).
In the case of `C=C(C)C(=O)OCCOCCOCCOCCOC(=O)C(=C)C`, the outcome is reported as “inactive”.
With `CCN(CC)C(=O)N(CC)CC` the outcome was “inactive”.
In the case of `CC(CN=Cc1ccccc1O)N=Cc1ccccc1O` (stereo not drawn), the outcome is reported as “inactive”.
In the case of `C=C(C)C(=O)OCC(CC)(COC(=O)C(=C)C)COC(=O)C(=C)C`, the outcome is reported as “inactive”.

Read-out: not listed separately
Experiment: BSK_3C_Vis: BioMAP Diversity Plus: 3C Assay for Morphology Visualization (AID 2283025);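 also: fitted both ways so gain or loss versus DMSO counts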
Details: primary human endothelial cells (HUVEC)
How it was run: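 Morphology read by light microscopy serves as a background control for the multiplexed 3C assay in human umbilical vein endothelial cells, taken 24 h after dosing, with DMSO as the negative control and bidirectional curve fitting.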
In the case of `C=C(C)C(=O)OCCOCCOCCOC(=O)C(=C)C`, the outcome is reported as “inactive”.
For `C[C@@H]1CCN(C(=O)[C@H](CCCN=C(N)N)NS(=O)(=O)c2cccc3c2NC[C@H](C)C3)[C@@H](C(=O)O)C1`, the outcome was “inactive”.
For `C=C(C)C(=O)OCCOCCOCCOCCOC(=O)C(=C)C`, the outcome was “inactive”.
In the case of `CCN(CC)C(=O)N(CC)CC`, the outcome is reported as “inactive”.
In the case of `C=C(C)C(=O)OCC(CC)(COC(=O)C(=C)C)COC(=O)C(=C)C`, the outcome is reported as “inactive”.

Read-out: Pselectin, SELP (gene 6403)
Experiment: BSK_4H_Pselectin: BioMAP Diversity Plus: 4H Assay for Pselectin Biomarker Activity (AID 2283026)
Details: primary human endothelial cells (HUVEC); actives raise or lower the signal
How it was run: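 Endothelial primary cells (human umbilical vein) are dosed, incubated 24 h, and assayed for surface P-selectin by ELISA; responses in either direction are fitted relative to the DMSO negative control.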
In the case of `C=C(C)C(=O)OCCOCCOCCOC(=O)C(=C)C`, the outcome is reported as “inactive”.
With `C[C@@H]1CCN(C(=O)[C@H](CCCN=C(N)N)NS(=O)(=O)c2cccc3c2NC[C@H](C)C3)[C@@H](C(=O)O)C1` the outcome was “inactive”.
For `C=C(C)C(=O)OCCOCCOCCOCCOC(=O)C(=C)C`, the outcome was “inactive”.
With `CCN(CC)C(=O)N(CC)CC` the outcome was “inactive”.
With `CC(CN=Cc1ccccc1O)N=Cc1ccccc1O` (stereo not drawn) the outcome was “inactive”.
With `C=C(C)C(=O)OCC(CC)(COC(=O)C(=C)C)COC(=O)C(=C)C` the outcome was “inactive”.

Read-out: not listed separately
Experiment: BSK_4H_SRB: Viability Assessment in the BioMAP Diversity Plus: 4H Assay (AID 2283027);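 also: cells exposed to compound for 24 h before staining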;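 as to AC50: curves fitted both ways versus DMSO so AC50 may be loss or gain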
Details: primary human endothelial cells (HUVEC)
How it was run: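 Cytotoxicity readout: sulforhodamine B (0.1%) staining of total protein after 10% TCA fixation, measured at 560 nm in human umbilical vein endothelium at 24 h. DMSO set the baseline; fitting was bidirectional.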
With `C=C(C)C(=O)OCCOCCOCCOC(=O)C(=C)C` the outcome was “inactive”.
With `C[C@@H]1CCN(C(=O)[C@H](CCCN=C(N)N)NS(=O)(=O)c2cccc3c2NC[C@H](C)C3)[C@@H](C(=O)O)C1` the outcome was “inactive”.
With `C=C(C)C(=O)OCCOCCOCCOCCOC(=O)C(=C)C` the outcome was “inactive”.
For `CCN(CC)C(=O)N(CC)CC`, the outcome was “inactive”.
For `CC(CN=Cc1ccccc1O)N=Cc1ccccc1O` (stereo not drawn), the outcome was “inactive”.
For `C=C(C)C(=O)OCC(CC)(COC(=O)C(=C)C)COC(=O)C(=C)C`, the AC50 was 9.41 µM (active).

Read-out: not listed separately
Experiment: BSK_BE3C_SRB: Viability Assessment in the BioMAP Diversity Plus: BE3C Assay (AID 2283028)
Details: primary human bronchial epithelial cells
How it was run: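 Primary human bronchial epithelium; chemical dosing, 24 h; 10% TCA fix, 0.1% SRB stain, A560; bidirectional fit vs DMSO baseline.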
For `C=C(C)C(=O)OCCOCCOCCOC(=O)C(=C)C`, the outcome was “inactive”.
With `C[C@@H]1CCN(C(=O)[C@H](CCCN=C(N)N)NS(=O)(=O)c2cccc3c2NC[C@H](C)C3)[C@@H](C(=O)O)C1` the outcome was “inactive”.
With `C=C(C)C(=O)OCCOCCOCCOCCOC(=O)C(=C)C` the outcome was “inactive”.
In the case of `CCN(CC)C(=O)N(CC)CC`, the outcome is reported as “inactive”.
For `CC(CN=Cc1ccccc1O)N=Cc1ccccc1O` (stereo not drawn), the outcome was “inactive”.
With `C=C(C)C(=O)OCC(CC)(COC(=O)C(=C)C)COC(=O)C(=C)C` the outcome was “inactive”.

Read-out: Thrombomodulin, THBD (gene 7056)
Experiment: BSK_3C_Thrombomodulin: BioMAP Diversity Plus: 3C Assay for Thrombomodulin Biomarker Activity (AID 2283029)
Details: primary human endothelial cells (HUVEC); actives raise or lower the signal
How it was run: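 Endothelial cells from umbilical vein are dosed with test chemical and incubated 24 h. Thrombomodulin is then quantified by ELISA, with DMSO serving as negative control and activity baseline.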
For `C=C(C)C(=O)OCCOCCOCCOC(=O)C(=C)C`, the outcome was “inactive”.
With `C[C@@H]1CCN(C(=O)[C@H](CCCN=C(N)N)NS(=O)(=O)c2cccc3c2NC[C@H](C)C3)[C@@H](C(=O)O)C1` the outcome was “inactive”.
With `C=C(C)C(=O)OCCOCCOCCOCCOC(=O)C(=C)C` the outcome was “inactive”.
For `CCN(CC)C(=O)N(CC)CC`, the outcome was “inactive”.
In the case of `CC(CN=Cc1ccccc1O)N=Cc1ccccc1O` (stereo not drawn), the outcome is reported as “inactive”.
In the case of `C=C(C)C(=O)OCC(CC)(COC(=O)C(=C)C)COC(=O)C(=C)C`, the outcome is reported as “inactive”.

Read-out: Urokinase-type plasminogen activator receptor (uPAR), PLAUR (gene 5329)
Experiment: BSK_4H_uPAR: BioMAP Diversity Plus: 4H Assay for Urokinase-type plasminogen activator receptor (uPAR) Biomarker Activity (AID 2283030)
Details: primary human endothelial cells (HUVEC); actives raise or lower the signal
How it was run: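 HUVEC, 24 h post-dose; uPAR by ELISA; bidirectional fit vs DMSO baseline.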
With `C=C(C)C(=O)OCCOCCOCCOC(=O)C(=C)C` the outcome was “inactive”.
In the case of `C[C@@H]1CCN(C(=O)[C@H](CCCN=C(N)N)NS(=O)(=O)c2cccc3c2NC[C@H](C)C3)[C@@H](C(=O)O)C1`, the outcome is reported as “inactive”.
In the case of `C=C(C)C(=O)OCCOCCOCCOCCOC(=O)C(=C)C`, the outcome is reported as “inactive”.
In the case of `CCN(CC)C(=O)N(CC)CC`, the outcome is reported as “inactive”.
For `CC(CN=Cc1ccccc1O)N=Cc1ccccc1O` (stereo not drawn), the outcome was “inactive”.
In the case of `C=C(C)C(=O)OCC(CC)(COC(=O)C(=C)C)COC(=O)C(=C)C`, the outcome is reported as “inactive”.

Read-out: Vascular endothelial growth factor receptor 2 (Homo sapiens) (UniProt P35968)
Experiment: BSK_4H_VEGFRII: BioMAP Diversity Plus: 4H Assay for Vascular endothelial growth factor receptor 2 (VEGFR2) Biomarker Activity (AID 2283031)
Details: primary human endothelial cells (HUVEC); actives raise or lower the signal
How it was run: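 HUVEC (human primary), 4H system; 24 h post-dose; VEGFRII by ELISA; bidirectional curve fit vs DMSO baseline; gain or loss of signal scored.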
For `C=C(C)C(=O)OCCOCCOCCOC(=O)C(=C)C`, the outcome was “inactive”.
With `C[C@@H]1CCN(C(=O)[C@H](CCCN=C(N)N)NS(=O)(=O)c2cccc3c2NC[C@H](C)C3)[C@@H](C(=O)O)C1` the outcome was “inactive”.
In the case of `C=C(C)C(=O)OCCOCCOCCOCCOC(=O)C(=C)C`, the outcome is reported as “inactive”.
With `CCN(CC)C(=O)N(CC)CC` the outcome was “inactive”.
With `CC(CN=Cc1ccccc1O)N=Cc1ccccc1O` (stereo not drawn) the outcome was “inactive”.
For `C=C(C)C(=O)OCC(CC)(COC(=O)C(=C)C)COC(=O)C(=C)C`, the outcome was “inactive”.

Reference: PubChem BioAssay (EPA / NIEHS)
